Measured values: article PMC13494018
A number with no mark means an inactive call. The rule behind the calls is not given here.

B1: design_599_7ce25d4d-e004-4b84-a16f-baf856d943ab_1925_dldesign_0_cycle1_af2pred (protein)
chain: AQAVLDEAKKAADKAIALANQAIALAKTDLAAGKAKMEEALEELTEADYLADKAAKAGATEEAKKVRDKAKAAIDAARATIKAA
B2: design_600_24101276-ad9d-4944-b73e-53bb160363ad_1012_dldesign_0_cycle1_af2pred (protein)
chain: VEELVKKAAEKKEKAVELIDEGKLEEAEKEAEELKKLAEEIKKKDPKLGEEALKGARALKRLIKEAKEAEEK
B3: design_599_7ce25d4d-e004-4b84-a16f-baf856d943ab_2014_dldesign_0_cycle1_af2pred (protein)
chain: AELKAKAAIARVEFQAENIIEAGKKNGKEAEKIVKAAEETVKKAKEEIEKDPERAWEIAEKYIRELQEKARELIEKA
B4: design_600_24101276-ad9d-4944-b73e-53bb160363ad_1126_dldesign_0_cycle1_af2pred (protein)
chain: SEEAKKLLEELKKAAEEAIAKAKELEKEDPAKAAEYAKKALKELRAKGKEIAELDPAFAPEAGAEVQKVQEYRAEAEAKALRKK
B5: design_599_7ce25d4d-e004-4b84-a16f-baf856d943ab_2320_dldesign_0_cycle1_af2pred (protein)
chain: SVKSRAESAYVTAAARHAKEKAAADPAYAELYGKVLFGFYDTLDDPSAAEETYALDPELAPKLLEEMEKVGKAAADAELAK
B6: design_599_7ce25d4d-e004-4b84-a16f-baf856d943ab_1969_dldesign_0_cycle1_af2pred (protein)
chain: MKVEEEVKKTKKVAEEAIKRAEEERKKASPELKEETEEVIKKAKEYMEKAEKAVKEGDYEKAKEYAKKMATYASELIALVNAIKH
B7: design_600_24101276-ad9d-4944-b73e-53bb160363ad_124_dldesign_0_cycle1_af2pred (protein)
chain: NEMKKKAEELQKKARKLREVVKKGPKDAAEAKKAAEEAKKVAEEAEKAIEEDPSADPKTIAKLQRAAFSAEAAAKQLEKWL
B8: design_599_7ce25d4d-e004-4b84-a16f-baf856d943ab_2233_dldesign_0_cycle1_af2pred (protein)
chain: SLVANIGQDIRSEAIAKAKLGGAEGAKEGAELAREAAVAFRKLGEASTPELKELAEKAAEIMERVSERLEEEAKRKAA
B9: design_600_24101276-ad9d-4944-b73e-53bb160363ad_1044_dldesign_0_cycle1_af2pred (protein)
chain: MTPEERKALALKEQAEHTAKAGKKLGAKDPEAALKAAERLKKLAERAKKTGTEEGKEAAKLAEEYAKELEKLAKKAKE
B10: design_599_7ce25d4d-e004-4b84-a16f-baf856d943ab_1942_dldesign_0_cycle1_af2pred (protein)
chain: KEEIKKIAEEAIEKAENAKTKEQAAEAAKLAAEALKKVGAEKAAKRAEEVAKKAKEGSDSEVPELSKETLILAEQVLFAV
B11: design_600_24101276-ad9d-4944-b73e-53bb160363ad_894_dldesign_0_cycle1_af2pred (protein)
chain: MTVEEYLKQAKEAGEEAIKILKETAKKDPSSKDVADMLIKAVETTLKEGSEKAKKEGAEKAKQLLEKMKLGLRTAKRLLENVERSE
B12: design_600_24101276-ad9d-4944-b73e-53bb160363ad_591_dldesign_0_cycle1_af2pred (protein)
chain: AEAEYKKAKELLKKAKEALKKNPEEALKLAKEAVEAAKKAAEADPSLAPELGKYAQEALQIISEARFKIS
B13: design_600_24101276-ad9d-4944-b73e-53bb160363ad_1404_dldesign_0_cycle1_af2pred (protein)
chain: SLKEEIKNKEKSGKNNVEAAKMAAEEGDITFAKSAIAAAKKAIEQLKELAKKATPEVAKEGKEAAEKLEKEREEAEKLLKKKEA
B14: design_600_24101276-ad9d-4944-b73e-53bb160363ad_768_dldesign_0_cycle1_af2pred (protein)
chain: AEDLKKAIEKIKKEVGEEAAKLVGEALKAKQAAADDPSLAETQLKKVEELEKEAKKLDPKAAKLVSKIKKVVKRMVEN
B15: design_600_24101276-ad9d-4944-b73e-53bb160363ad_1035_dldesign_0_cycle1_af2pred (protein)
chain: EKLEEAEKERDKAVDKLAALVAKALGPEAGAKARAAAKKGLAALKAVVAEAAKTSGLTAELAKALHEVYQATAEAELLKKK
B16: design_600_24101276-ad9d-4944-b73e-53bb160363ad_1344_dldesign_0_cycle1_af2pred (protein)
chain: SFKKEAAIESSKELLDQAVAAAKADPARATEIAKTGLKKATERAKKAGEEAYKTVKEYGEKLLAEVEAAAKAAA
B17: design_600_24101276-ad9d-4944-b73e-53bb160363ad_1283_dldesign_0_cycle1_af2pred (protein)
chain: EEEKKEIAKKTEEYYKELLKVAKEVAAKDPSKKPELAKLTDEAAQYVAEAKAGLNPEEALEKVKKLLEEAKKIA
B18: design_600_24101276-ad9d-4944-b73e-53bb160363ad_146_dldesign_0_cycle1_af2pred (protein)
chain: SKIYKLYGELTVEILKEKAEEAVELAKEGKAEEAKKYLKEAYERAKARAERLKEIDPEAGKEALKAVEKTYKEYEKELEKAIKEN
B19: design_600_24101276-ad9d-4944-b73e-53bb160363ad_1238_dldesign_0_cycle1_af2pred (protein)
chain: AVKEQAKALAEAGLKADVETAKKYAAAAVLLAFDSSDTEDVKYAAELLKKAAKEATDPEKKEAFERAARVVERAAEDMRKAEER
B20: design_599_7ce25d4d-e004-4b84-a16f-baf856d943ab_2060_dldesign_0_cycle1_af2pred (protein)
chain: SSLDKKIAEEALKTAREGRKKVEELVKAGKYEEALALAKELREKMLKVYEELVKEGGTIEGIQAAFSAAMLMESAESYAKTKLEAAK
B21: design_599_7ce25d4d-e004-4b84-a16f-baf856d943ab_1823_dldesign_0_cycle1_af2pred (protein)
chain: NISEENKKLAAAEQAKFTAEAAIKKVKATTPEEAKKVAEEAIKRLEKLGKVGEEAAKVAKEEIAKLKATAEKVAA
B22: design_600_24101276-ad9d-4944-b73e-53bb160363ad_984_dldesign_0_cycle1_af2pred (protein)
chain: AKEEDLKKAEEELKKFAEEAAKELKEAGAKKQDIESTKEYGEHRAEAVVTTSKKKGLSPEELKKLVKEAKERIKKYKENKL
B23: design_599_7ce25d4d-e004-4b84-a16f-baf856d943ab_2019_dldesign_0_cycle1_af2pred (protein)
chain: GEELREKLLKEAEEAVKAAAADVPEMKDRLLAQMEKAKAAPLSKAPTELARLGSLLMAAAFATGSKTAEEAAEIAADAALKLK
B24: design_600_24101276-ad9d-4944-b73e-53bb160363ad_1688_dldesign_0_cycle1_af2pred (protein)
chain: GLKEEGKKKIKEIKELAKKALENPEKAEEYVKKARELAKEVAEKLPELGKEAAEAAQEALENRAEGKAKLAREK
B25: design_600_24101276-ad9d-4944-b73e-53bb160363ad_1218_dldesign_0_cycle1_af2pred (protein)
chain: DEEKKKKAAEALDKAAELAKKAAEDEKYLPEALKALKETAKLAGEALGAEAAHAILEARAVVKAKGKEGAKEAAEVLEELRKKVR
B26: design_600_24101276-ad9d-4944-b73e-53bb160363ad_105_dldesign_0_cycle1_af2pred (protein)
chain: GEEEEKKKKAVEKAKKALEQTKKAADKGTALDPSAKPEFDKIVKEAEKELKKAEEGDAETAKKAAKEAIEEAHKAYELRAEVEAKAIR
B27: design_599_7ce25d4d-e004-4b84-a16f-baf856d943ab_1912_dldesign_0_cycle1_af2pred (protein)
chain: MEKLKELLEKTKELAKKGVEYAKKGDEEKARKYMLEARKYAEEAKKLDPEAGKEAAKIIQEAYEEMAEARFEVN
B28: design_599_7ce25d4d-e004-4b84-a16f-baf856d943ab_2071_dldesign_0_cycle1_af2pred (protein)
chain: GKAKEIAKKGAEELGKALGEEAKVDADIAAEQAEMQPTPELMAEAFKRGAKRIGEKTGKLEKAEEVAKKTVKAIKE
B29: design_600_24101276-ad9d-4944-b73e-53bb160363ad_1735_dldesign_0_cycle1_af2pred (protein)
chain: SEEEEKLREENRKIAEKERNAHVAKAAAKLVEKATPEEAVAILEKAAKAASDTEFFLALAKKVKAEGKKGVKEAVKALKKRAKEL
B30: design_599_7ce25d4d-e004-4b84-a16f-baf856d943ab_2004_dldesign_0_cycle1_af2pred (protein)
chain: DARKKAAELFKEAGKLATEAAKASPEEGKKLAEEAVAKVKEAAKVLGRERIGENFIKQIVAGRKSREIAGYQLEARADAIAA
B31: design_600_24101276-ad9d-4944-b73e-53bb160363ad_358_dldesign_0_cycle1_af2pred (protein)
chain: DALAAGIVAAMREDPARGAAAARNAALQYEDDPAAYEAVKAAALAAAAADPAVAAALAAAFDAAAKEVSA
B32: design_600_24101276-ad9d-4944-b73e-53bb160363ad_953_dldesign_0_cycle1_af2pred (protein)
chain: DAKKAAADALVATAAAEDPSLKPLAQEVADKAIASEDGLKAAKEGMTALAKKYPEYAKAFAAAMQAFYETYNEAEFKKKKA
B33: design_600_24101276-ad9d-4944-b73e-53bb160363ad_1181_dldesign_0_cycle1_af2pred (protein)
chain: AAEEEIKKAITEAKDAALDSAYIAAKDPSKAAEAEAAYNAALGKLEEALKVLDEETRKKAIQSVKNIRDSTYEASKKSLKS
B34: design_600_24101276-ad9d-4944-b73e-53bb160363ad_769_dldesign_0_cycle1_af2pred (protein)
chain: NEELIKFKAKAYSTAYSTAHTVAAAEKIAKTGTPEEAAKAKAAAAKALARLKEVGKEAKKKGPEYAKAFEEAAKEGEKVLKELLA
B35: design_600_24101276-ad9d-4944-b73e-53bb160363ad_1440_dldesign_0_cycle1_af2pred (protein)
chain: SEKVKKDSEAIRKLVKAVKEAGKAAKAAAKAAPEVAAVAEAAQKASAQLVFEALDEENIEEAAKKAEEAIKAAAEAVKAAAKAAK
B36: design_600_24101276-ad9d-4944-b73e-53bb160363ad_551_dldesign_0_cycle1_af2pred (protein)
chain: GSSAANALADAQRKALKELQAVGKEAEKVSPEAAKKAAEYRDKLLDGETVEEVEAVKEEGLKEVTAMIEKAKAA
B37: design_600_24101276-ad9d-4944-b73e-53bb160363ad_413_dldesign_0_cycle1_af2pred (protein)
chain: ITPEEAKKLMENIAEAAKDMATWNPAAAETIAKSATKRMESIGKKAGIEEEAKKYSEEVKKFAKEVKEKS
B38: design_600_24101276-ad9d-4944-b73e-53bb160363ad_1497_dldesign_0_cycle1_af2pred (protein)
chain: DEAHKRAKALYEEDRALQKELRKKAKEAKEMAKEFADDPVWKAKAEEASKLNLQALFDPENKETREKGEKTYEEVYKKYKELKKKK

What follows are binders tested against VTCN1, Q7Z7D3.
VTCN1, Q7Z7D3, sequence (Q7Z7D3 whole entry): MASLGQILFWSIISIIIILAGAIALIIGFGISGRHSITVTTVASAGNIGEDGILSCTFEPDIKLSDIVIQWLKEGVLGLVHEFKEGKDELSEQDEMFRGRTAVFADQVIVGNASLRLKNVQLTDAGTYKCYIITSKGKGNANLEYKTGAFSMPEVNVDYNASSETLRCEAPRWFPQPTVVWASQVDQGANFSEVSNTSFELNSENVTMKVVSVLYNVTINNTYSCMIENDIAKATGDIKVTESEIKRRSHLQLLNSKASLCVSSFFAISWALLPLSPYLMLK

Row | Binder | binding in a display sort
1 | B1 | not found
2 | B2 | not found
3 | B3 | not found
4 | B4 | not found
5 | B5 | not found
6 | B6 | not found
7 | B7 | not found
8 | B8 | not found
9 | B9 | not found
10 | B10 | not found
11 | B11 | not found
12 | B12 | not found
13 | B13 | not found
14 | B14 | not found
15 | B15 | binds (active)
16 | B16 | not found
17 | B17 | not found
18 | B18 | not found
19 | B19 | not found

Row | Binder | binding in a display sort
20 | B20 | not found
21 | B21 | not found
22 | B22 | not found
23 | B23 | not found
24 | B24 | not found
25 | B25 | not found
26 | B26 | not found
27 | B27 | not found
28 | B28 | not found
29 | B29 | not found
30 | B30 | not found
31 | B31 | not found
32 | B32 | not found
33 | B33 | not found
34 | B34 | not found
35 | B35 | not found
36 | B36 | not found
37 | B37 | not found
38 | B38 | not found
